Measurements taken from PubChem BioAssay AID1159580 (chemical genetic matrix, 2015).
Out of some 5,500 compounds screened, about 2,000 (36%) were called active. Roughly 18% stayed inconclusive and do not appear here. Cut-off read from the data, not from the text of the source: active = normalized growth mostly below about 0.91 (no sharp cut-off); inconclusive = no clear call, values can overlap the other calls; inactive = mostly above about 0.92. This is one part of the list.

Assay: chemical genetic growth profiling, strain panel (AID 1159580);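 note: tested at 20 µM; growth read once vehicle control cultures reached saturation at 30 °C; 1 = growth at the plate median or of vehicle wells; lower values mean less growth of the strain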
Details: S. cerevisiae deletion strains, growth OD

Measured: normalized growth

CCC(=O)N1CCN(C(=O)c2ccccc2)CC1
inactive: locus YAL040C, strain CLN3, hits give low values 1.04 | locus YCL061C, strain MRC1 (second series), hits give low values 0.992 | locus YDR150W, strain NUM1, hits give low values 1.01 | locus YDR363W, strain ESC2, hits give low values 0.993 | locus YER002W, strain NOP16, hits give low values 1 | locus YGR078C, strain PAC10, hits give low values 0.989 | locus YJR075W, strain HOC1, hits give low values 1.02 | locus YMR263W, strain SAP30, hits give low values 0.994 | locus YNL153C, strain GIM3, hits give low values 1.05 | locus YNL175C, strain NOP13, hits give low values 1.02 | locus YNL197C, strain WHI3, hits give low values 0.983 | locus YNL224C, strain SQS1, hits give low values 0.994 | locus YOR083W, strain WHI5 (second series), hits give low values 1.03 | locus YPL055C, strain LGE1, hits give low values 1
